Our source for the Potency values is PubChem BioAssay (Tox21).

For assay [1], the target named is Gonadotropin-releasing hormone receptor (Homo sapiens) (UniProt P30968). The assay can be described thus: Human gonadotropin-releasing hormone receptor (GnRHR) small molecule agonists, calcium flux assay in GnRHR-HEK293 cells (AID 1920063). Further: nearly all actives have a fitted effect of over 35% in size. Further: potency means the concentration at half of the fitted maximal effect. An outline of the steps:
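HEK293 cells stably expressing human GnRHR were plated 18 h at 37 °C, loaded with calcium dye 1 h at 37 °C, then given compound in agonist mode; fluorescence (Ex/Em 480/540) read kinetically for 3 min at 1 s intervals.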
For orientation: Calcium flux is commonly read through the fluorescence of an indicator in the cells.

The target of assay [2] is KiSS-1 receptor (Homo sapiens) (UniProt Q969F8). Put plainly: Human kisspeptin (KISS1R) small molecule agonists, calcium flux assay in KISS1R-HEK293 cells (AID 1920064; active means well fitted activation curve with a large enough effect in the repeat runs). In a few lines:
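HEK293 cells stably expressing human KISS1R were plated 18 h at 37 °C, loaded with calcium dye for 1 h at 37 °C, then given compound by pin tool. Fluorescence (Ex/Em 480/540) was read kinetically for 3 min.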

Assay [3] in a line: G protein-coupled receptor (GPCR) small molecule agonists, calcium flux assay: HEK293 wild type cell line counter screen (AID 1920065). An outline of the steps:
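Cells were plated and cultured 18 h at 37 C/5% CO2, then loaded with calcium dye for 1 h at 37 C. Compounds in DMSO were pin-transferred in agonist mode, and fluorescence (Ex/Em 480/540) was read kinetically for 3 min at 1 s intervals.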

Assay [4] is described as follows: p53 small molecule agonists, cell-based qHTS assay with human liver microsomes: qHTS cell viability counter screen (AID 1963579). Further: nearly all actives have a fitted effect of over 45% in size. An outline of the steps: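 Luminescent CellTiter-Glo read-out, 30 min at room temperature, gauged cytotoxicity in p53RE-bla cells exposed 16 h at 37 C to DMSO-dissolved compounds with metabolic activation by human liver microsomes and NADPH, each 0.5 mg/mL final.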

Assay [5] can be described thus: p53 small molecule agonists, cell-based qHTS assay with rat liver microsomes: qHTS cell viability counter screen (AID 1963580). Further: nearly all actives have a fitted effect of over 45% in size. Further: potency means the concentration at half of the fitted maximal effect. In a few lines:
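Intracellular ATP, by CellTiter-Glo luminescence, defines viability. HCT-116 p53RE-bla cells, 4,000 per well, were compound-treated in the presence of rat liver microsomes and NADPH for 16 h at 37 C.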
Background: Quantitative high-throughput screening tests each substance at several concentrations.

The target of assay [6] is 5-hydroxytryptamine receptor 2A (Homo sapiens) (UniProt P28223). Put plainly: 5-hydroxytryptamine receptor 2A (HTR2A) small molecule antagonists, cell-based qHTS assay (AID 1963586). Further: nearly all actives have a fitted effect of over 45% in size. Further: potency means the concentration at half of the fitted maximal effect. An outline of the steps: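 Antagonist-mode intracellular calcium assay: DOI (4 nM) added after 5 min compound pre-incubation at room temperature to dye-loaded HTR2A-CHO cells. Fluorescence followed for 3 min, sampled every second.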

The target is the same in assay [7]. Put plainly: 5-hydroxytryptamine receptor 2A (HTR2A) small molecule agonists, cell-based qHTS assay (AID 1963587). Further: nearly all actives have a fitted effect of over 30% in size. Further: potency means the concentration at half of the fitted maximal effect. An outline of the steps:
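Kinetic calcium-flux fluorescence (2 min, 1 sec intervals) after compound addition in agonist mode. HTR2A-CHO cells were cultured 18 h, then dye-loaded 1 h at 37 C.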

Assay [8] addresses Muscarinic acetylcholine receptor M1 (Homo sapiens) (UniProt P11229). Put plainly: Cholinergic receptor muscarinic 1 (CHRM1) small molecule antagonists, cell-based qHTS assay (AID 1963588). Further: nearly all actives have a fitted effect of over 40% in size. An outline of the steps:
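CHRM1-CHO calcium-flux assay, antagonist mode. Cells were seeded 18 h, dye-loaded 1 h at 37 C and given compound for 5 min at RT, then acetylcholine was added at 50nM. FDSS fluorescence was read 3 min; 15 concentrations, three runs.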

The target is the same in assay [9]. Put plainly: Cholinergic receptor muscarinic 1 (CHRM1) small molecule agonists, cell-based qHTS assay (AID 1963589). Further: nearly all actives have a fitted effect of over 35% in size. Further: potency means the concentration at half of the fitted maximal effect. An outline of the steps: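 CHO cells stably expressing human CHRM1, seeded 18 h at 37 C/5% CO2, dye-loaded 1 h at 37 C, then given compound in agonist mode; intracellular calcium fluorescence read kinetically at 1 s intervals. Fifteen concentrations, three independent runs.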

Assay [10] can be described thus: cAMP Responsive Elements (CRE) small molecule agonists, cell-based qHTS assay (AID 1963590). In a few lines: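 CRE-bla HEK 293T cells in DMEM with 10% dialyzed FBS, NEAA, pyruvate and 25 mM HEPES were plated 18 h at 37 C/5% CO2, then exposed to compounds in DMSO for 3 h before LiveBLAzer B/G FRET substrate addition.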
Assay [11] in a line: cAMP Responsive Elements (CRE) small molecule antagonists, cell-based qHTS assay (AID 1963591; active means well fitted inhibition curve with a large enough effect in the signal ratio in the repeat runs, not every such curve was filed as active; the % refers to the signal ratio). An outline of the steps: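 CRE-bla HEK293T cells were plated 18 h at 37 °C/5% CO2, pinned with compound in DMSO, then stimulated with NKH477 at 0.25 uM final for 3 h. LiveBLAzer B/G FRET substrate was added and plates incubated 2 h at room temperature.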
The target in assay [12] is Beta-2 adrenergic receptor (Homo sapiens) (UniProt P07550). Put plainly: Adrenergic beta2 receptor (ADRB2) small molecule antagonists, cell-based qHTS assay (AID 1963592). Further: nearly all actives have a fitted effect of over 50% in size. Further: potency means the concentration at half of the fitted maximal effect. An outline of the steps:
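Cells (CHO, stable ADRB2 overexpression) incubated 18-20hr at 37C; compounds added from DMSO; agonist mix (1nM isoproterenol, 100uM IBMX, 25uM Ro-20-1724) added; 0.5hr RT; d2-cAMP and anti-cAMP-cryptate added; 1hr RT; 665/615 nm read.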

For assay [13] the target is unchanged. The assay can be described thus: Adrenergic beta2 receptor (ADRB2) small molecule agonists, cell-based qHTS assay (AID 1963593).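 Further: CHO cells stably overexpressing human ADRB2.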 An outline of the steps:
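CHO cells stably over-expressing ADRB2 were plated overnight at 37C, then dosed with compounds plus a stimulation mix containing 100uM IBMX and 25uM Ro-20-1724 for 0.5hr at room temperature. cAMP was measured by HTRF competition, 1hr.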

In assay [14] the target is D(2) dopamine receptor (Homo sapiens) (UniProt P14416). The assay can be described thus: Dopamine D2 receptor (DRD2) small molecule agonists, cell-based qHTS assay (AID 1963594). Further: nearly all actives have a fitted effect of over 35% in size. An outline of the steps:
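cAMP accumulation in DRD2-HEK293 cells measured by HTRF after 1 h detection; compounds added 10 min before NKH477 (200nM […]) forskolin-analogue stimulation, 30 min at room temperature, with Ro20-1724 present at 0.1 mM final.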

For assay [15] the target is unchanged. The assay can be described thus: Dopamine D2 receptor (DRD2) small molecule antagonists, cell-based qHTS assay (AID 1963595; active means well fitted inhibition curve with a large enough effect in the signal ratio in the repeat runs, with a control signal flat; the % refers to the signal ratio; further: potency means the concentration at half of the fitted maximal effect). In a few lines:
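DRD2-HEK293; 0.1 mM Ro20-1724; cpd 10 min RT; NKH477 200 nM + quinpirole 12 nM, 30 min RT; HTRF cAMP (cAMP-d2/anti-cAMP cryptate), 665/620 nm ratio after 1 h.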

A short description of assay [16]: p53 small molecule agonists, cell-based qHTS assay: qHTS cell viability counter screen (AID 1963581). Further: nearly all actives have a fitted effect of over 45% in size. Further: potency means the concentration at half of the fitted maximal effect. In a few lines: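 p53RE-bla HCT-116 cells were exposed to compounds for 16 h at 37 C; after the beta-lactamase FRET read in the same wells, CellTiter-Glo was added and luminescence (intracellular ATP) read after 30 min at room temperature.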
The nature of assay [17]: p53 small molecule agonists, cell-based qHTS assay with human liver microsomes (AID 1963577).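 Further: p53 response element beta-lactamase reporter cells with liver microsomes plus NADPH.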 In a few lines: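 p53RE-bla cells; 5 h settle, 37 C/5% CO2; cpd + HLM 0.5 mg/mL + NADPH 0.5 mg/mL (final); 16 h 37 C; LiveBLAzer 2 h RT dark; fluorescence readout.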
Assay [18] in a line: p53 small molecule agonists, cell-based qHTS assay with rat liver microsomes (AID 1963578). In a few lines:
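Rat liver microsome activation: microsomes 0.5 mg/mL, NADPH 0.5 mg/mL final; p53RE-bla cells, 16 h 37 C; LiveBLAzer readout, 2 h RT dark.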

Assay [19] can be described thus: p53 small molecule agonists, cell-based qHTS assay (AID 1963582; active means well fitted activation curve with a large enough effect in the signal ratio in the repeat runs, not every such curve was filed as active; the % refers to the signal ratio). In a few lines:
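p53RE-bla beta-lactamase reporter cells rested 5 h at 37 C/5% CO2, then received compounds in DMSO by pin transfer and were incubated 16 h at 37 C. LiveBLAzer B/G FRET substrate was loaded for 2 h at room temperature before fluorescence reading.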

SMILES strings stand for the structures. Several values for one entry are separate records, joined by “and”; a condition that tells them apart may be missing. Identical values can stand only once. Records with an inconclusive call do not appear. More than one record can exist for a structure, and the calls need not agree. Activity calls are given as the source filed them. Unless noted, the call rests on the fitted dose curve.

Beta-2 adrenergic receptor (Homo sapiens), sequence (P07550 whole entry, looked up): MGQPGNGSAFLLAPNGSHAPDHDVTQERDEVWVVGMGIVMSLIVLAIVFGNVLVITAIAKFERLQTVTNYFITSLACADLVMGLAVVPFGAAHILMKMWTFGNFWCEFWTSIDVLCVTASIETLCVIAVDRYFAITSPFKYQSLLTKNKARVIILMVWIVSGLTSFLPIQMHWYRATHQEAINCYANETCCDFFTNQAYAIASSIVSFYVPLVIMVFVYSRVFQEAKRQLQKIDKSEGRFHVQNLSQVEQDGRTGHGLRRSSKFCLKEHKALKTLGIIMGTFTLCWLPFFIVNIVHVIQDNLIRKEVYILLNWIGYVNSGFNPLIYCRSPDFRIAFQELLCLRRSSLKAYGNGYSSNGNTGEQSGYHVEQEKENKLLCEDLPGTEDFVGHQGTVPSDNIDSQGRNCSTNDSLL
Muscarinic acetylcholine receptor M1 (Homo sapiens), sequence (P11229 whole entry, looked up): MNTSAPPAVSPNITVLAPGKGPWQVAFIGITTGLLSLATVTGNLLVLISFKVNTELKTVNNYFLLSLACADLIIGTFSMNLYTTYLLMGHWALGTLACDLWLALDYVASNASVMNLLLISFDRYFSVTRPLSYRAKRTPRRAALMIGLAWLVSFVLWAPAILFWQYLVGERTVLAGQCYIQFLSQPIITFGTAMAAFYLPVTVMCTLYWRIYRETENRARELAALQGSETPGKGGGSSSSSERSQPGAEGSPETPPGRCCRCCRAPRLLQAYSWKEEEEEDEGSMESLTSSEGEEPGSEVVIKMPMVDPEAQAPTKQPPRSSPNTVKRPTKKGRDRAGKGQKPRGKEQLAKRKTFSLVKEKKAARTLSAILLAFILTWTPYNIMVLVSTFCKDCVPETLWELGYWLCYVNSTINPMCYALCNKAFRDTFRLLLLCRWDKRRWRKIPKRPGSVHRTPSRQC
5-hydroxytryptamine receptor 2A (Homo sapiens), sequence (P28223 whole entry, looked up): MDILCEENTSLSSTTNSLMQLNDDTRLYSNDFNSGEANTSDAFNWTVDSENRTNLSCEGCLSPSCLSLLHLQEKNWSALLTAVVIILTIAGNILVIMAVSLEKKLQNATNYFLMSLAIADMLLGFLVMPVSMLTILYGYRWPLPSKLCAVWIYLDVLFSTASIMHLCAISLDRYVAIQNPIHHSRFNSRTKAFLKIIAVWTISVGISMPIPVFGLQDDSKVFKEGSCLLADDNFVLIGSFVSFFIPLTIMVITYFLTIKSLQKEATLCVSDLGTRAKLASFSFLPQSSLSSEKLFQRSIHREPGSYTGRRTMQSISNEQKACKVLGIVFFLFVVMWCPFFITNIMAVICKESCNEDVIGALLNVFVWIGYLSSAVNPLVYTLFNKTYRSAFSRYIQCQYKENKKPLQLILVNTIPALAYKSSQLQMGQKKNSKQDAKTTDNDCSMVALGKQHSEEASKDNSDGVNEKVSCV
Gonadotropin-releasing hormone receptor (Homo sapiens), sequence (P30968 whole entry, looked up): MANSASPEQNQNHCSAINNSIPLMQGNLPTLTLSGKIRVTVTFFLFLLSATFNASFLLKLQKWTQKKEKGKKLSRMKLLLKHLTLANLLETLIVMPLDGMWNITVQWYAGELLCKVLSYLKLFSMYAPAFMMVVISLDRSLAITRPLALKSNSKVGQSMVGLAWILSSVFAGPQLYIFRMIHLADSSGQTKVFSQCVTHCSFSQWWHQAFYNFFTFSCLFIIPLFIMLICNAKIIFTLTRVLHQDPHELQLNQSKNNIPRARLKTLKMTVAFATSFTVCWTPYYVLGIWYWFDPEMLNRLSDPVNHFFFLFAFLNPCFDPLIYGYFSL
D(2) dopamine receptor (Homo sapiens), sequence (P14416 whole entry, looked up): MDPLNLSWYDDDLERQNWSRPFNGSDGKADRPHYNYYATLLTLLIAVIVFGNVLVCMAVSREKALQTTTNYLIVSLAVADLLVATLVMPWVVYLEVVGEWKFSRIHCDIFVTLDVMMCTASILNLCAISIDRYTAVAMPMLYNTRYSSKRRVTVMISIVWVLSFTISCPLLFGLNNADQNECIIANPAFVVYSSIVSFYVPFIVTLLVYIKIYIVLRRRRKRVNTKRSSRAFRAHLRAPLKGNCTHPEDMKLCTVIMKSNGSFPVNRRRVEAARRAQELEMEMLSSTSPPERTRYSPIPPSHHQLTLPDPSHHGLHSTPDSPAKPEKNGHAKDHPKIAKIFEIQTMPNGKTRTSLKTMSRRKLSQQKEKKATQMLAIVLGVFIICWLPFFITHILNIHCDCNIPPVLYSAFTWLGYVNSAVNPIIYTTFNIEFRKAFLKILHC
KiSS-1 receptor (Homo sapiens), sequence (Q969F8 whole entry, looked up): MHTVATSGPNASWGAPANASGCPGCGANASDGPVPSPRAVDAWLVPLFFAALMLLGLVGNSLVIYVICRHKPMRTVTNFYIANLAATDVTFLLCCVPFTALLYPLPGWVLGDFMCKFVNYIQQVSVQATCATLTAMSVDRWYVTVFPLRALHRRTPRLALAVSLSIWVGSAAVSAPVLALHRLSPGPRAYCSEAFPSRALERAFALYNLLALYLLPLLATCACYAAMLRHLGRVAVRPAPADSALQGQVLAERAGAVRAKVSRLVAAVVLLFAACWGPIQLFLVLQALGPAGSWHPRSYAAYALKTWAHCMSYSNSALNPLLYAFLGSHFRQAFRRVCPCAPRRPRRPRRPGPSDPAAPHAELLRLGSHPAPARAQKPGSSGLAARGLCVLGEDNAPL

On to `CN(C)C(=S)S`, for which the Potency result in assay [1], in assay [2], in [3], in assay [4], in [6] and in [7] was “inactive” in each case. For the same compound, the Potency entry in assay [8], in assay [9], in [10], in assay [11], in [12] and in assay [13] was “inactive” each time. The Potency result in assay [14] and in assay [15] was “inactive” throughout. Besides, the Potency result in assay [5] was “inactive and 8.08 µM (active)”.
Regarding `CCCCCCCCCCCCOS(=O)(=O)O`, the Potency entry in assay [1], in assay [2], in [3], in [4], in [16] and in [6] was “inactive” in each case. For the same compound, the Potency result in assay [8], in assay [9], in [11], in assay [14] and in assay [15] was “inactive” throughout. Besides, the Potency result in assay [7] was “inactive and 55 µM (active) and 49 µM (active)”.
Turning to `CCCCCCn1cc[n+](C)c1`, the Potency result in [1], in assay [2], in assay [3], in [4], in assay [5] and in [16] was “inactive” each time. Besides, the Potency entry in assay [6], in assay [7], in assay [8], in assay [9], in [10] and in [11] was “inactive” throughout. For the same compound, the Potency entry in [12], in assay [14] and in assay [15] was “inactive” each time.
In the case of `[Cl-].[Cl-].[Hg+2]`, the Potency is 38.7 µM (active) and 38.9 µM (active) in assay [1]; 3.62 µM (active) and 9.13 µM (active) in assay [16]; 54.9 µM (active) in assay [7]; 54.9 µM (active) in [9]; 48.3 µM (active) in assay [12]; 1.92 µM (active) in assay [15]. Further, the Potency result in assay [3], in assay [6] and in assay [8] was “inactive” each time.
`[Cd+2].[Cl-].[Cl-]`: the Potency entry in assay [1], in [2], in assay [3], in assay [5], in [6] and in assay [7] was “inactive” each time. For the same compound, the Potency result in assay [9], in [10], in assay [12], in assay [14] and in assay [15] was “inactive” throughout. In addition, the Potency in assay [16] was 36.7 µM (active).
As to `OCCCCO`, the Potency entry in assay [1], in assay [2], in [17], in assay [18], in assay [4] and in assay [5] was “inactive” throughout. Also, the Potency entry in assay [16], in assay [19], in [6], in assay [7], in assay [8] and in assay [9] was “inactive” each time. Further, the Potency result in assay [10], in assay [11], in assay [12], in assay [13], in assay [14] and in assay [15] was “inactive” throughout.
As for `CC(=O)C=C(C)C`, the Potency result in [1], in [2], in assay [3], in assay [4], in assay [5] and in assay [16] was “inactive” throughout. For the same compound, the Potency result in assay [6], in [7], in assay [8], in assay [9], in assay [10] and in assay [11] was “inactive” throughout. Also, the Potency entry in [12], in assay [13], in assay [14] and in assay [15] was “inactive” throughout.
Regarding `Nc1c(Cl)c(Cl)nc(C(=O)O)c1Cl`, the Potency entry in [1], in [3], in assay [17], in assay [4], in assay [5] and in assay [19] was “inactive” throughout. Moreover, the Potency result in assay [6], in assay [7], in [8], in assay [9], in [11] and in assay [12] was “inactive” in each case. Further, the Potency result in assay [14] and in [15] was “inactive” each time.
On to `O=C(NCc1cccnc1)Nc1ccc([N+](=O)[O-])cc1`, for which the Potency result in assay [2], in [3], in assay [18], in assay [4], in assay [5] and in assay [16] was “inactive” throughout. In addition, the Potency entry in assay [7], in assay [8], in assay [9], in assay [10], in [11] and in assay [14] was “inactive” throughout. Also, the Potency entry in [15] was “inactive”. Further, in assay [6], the Potency was 3.75 µM (active).
`CCOC(=O)CC(SP(=O)(OC)OC)C(=O)OCC` (centres undefined): the Potency result in assay [1], in assay [2], in [3], in assay [4], in [5] and in assay [16] was “inactive” throughout. The Potency entry in assay [19], in assay [6], in assay [7], in [8], in assay [9] and in assay [11] was “inactive” throughout. Besides, the Potency entry in [12] and in assay [15] was “inactive” in each case.
